From PMC4336329 (PLoS ONE, 2015)
The whole screen tested about 310,000 compounds, of which about 14,000 (4.5%) showed an effect of 50% or more. The effect is printed as a negative number. Only a selection was taken, and strong results are over-represented in it overall.

Target: human ether-à-go-go-related gene (hERG) potassium channel (human, UniProt Q12809)
Assay: primary screen, population patch clamp on CHO cells stably expressing hERG; higher = less effect of the substance
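Further: peak tail current of the secondary pulse compared with the same well before compound.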

Chain of human ether-à-go-go-related gene (hERG) potassium channel (Q12809 whole entry, looked up): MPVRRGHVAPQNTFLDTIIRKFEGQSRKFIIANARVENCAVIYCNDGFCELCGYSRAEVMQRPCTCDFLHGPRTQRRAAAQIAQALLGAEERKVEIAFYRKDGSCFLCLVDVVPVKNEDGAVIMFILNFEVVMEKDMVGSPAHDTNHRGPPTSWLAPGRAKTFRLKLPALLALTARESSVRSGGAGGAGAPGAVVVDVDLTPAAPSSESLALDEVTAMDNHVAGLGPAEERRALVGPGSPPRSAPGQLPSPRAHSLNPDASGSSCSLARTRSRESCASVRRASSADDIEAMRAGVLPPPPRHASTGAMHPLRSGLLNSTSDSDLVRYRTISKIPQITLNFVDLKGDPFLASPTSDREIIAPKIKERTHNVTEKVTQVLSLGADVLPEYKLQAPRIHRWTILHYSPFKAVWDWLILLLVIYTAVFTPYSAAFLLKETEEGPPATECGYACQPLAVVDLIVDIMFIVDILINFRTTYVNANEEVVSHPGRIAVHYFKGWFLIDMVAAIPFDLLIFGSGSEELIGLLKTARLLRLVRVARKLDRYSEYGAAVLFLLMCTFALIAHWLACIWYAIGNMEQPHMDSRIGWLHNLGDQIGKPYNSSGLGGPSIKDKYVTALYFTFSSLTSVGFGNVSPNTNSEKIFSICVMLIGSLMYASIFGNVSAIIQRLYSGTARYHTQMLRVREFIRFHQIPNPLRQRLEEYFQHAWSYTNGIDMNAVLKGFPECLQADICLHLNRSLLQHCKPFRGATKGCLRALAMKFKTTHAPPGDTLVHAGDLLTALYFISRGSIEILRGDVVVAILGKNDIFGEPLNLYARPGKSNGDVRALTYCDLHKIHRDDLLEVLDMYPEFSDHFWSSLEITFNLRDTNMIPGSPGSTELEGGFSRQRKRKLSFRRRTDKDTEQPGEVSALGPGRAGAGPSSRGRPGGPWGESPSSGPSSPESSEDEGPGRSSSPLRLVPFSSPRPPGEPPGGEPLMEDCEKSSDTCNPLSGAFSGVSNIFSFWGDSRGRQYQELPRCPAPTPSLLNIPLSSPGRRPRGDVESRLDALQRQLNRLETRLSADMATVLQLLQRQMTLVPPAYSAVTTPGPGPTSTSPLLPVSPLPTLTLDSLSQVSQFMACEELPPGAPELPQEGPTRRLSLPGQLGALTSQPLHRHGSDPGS

| SMILES | hERG current change (%, negative = inhibition) at 10uM |
| --- | --- |
| Cc1nc(N2CCN(c3ccccn3)CC2)c2c(C)c(C(=O)Nc3ccccc3F)sc2n1 | -55.3% |
| CCOC(=O)C1CCN(C(=O)CNC(=O)c2nn(-c3ccc(OC)cc3)c(=O)c3ccccc23)CC1 | -9.73% |
| CCCn1c(=N)n(CC(=O)c2cccs2)c2ccccc21 | -22% |
| O=C(CCCN1C(=O)CSc2ncccc21)N1CCN(Cc2ccccc2)CC1 | 6.42% |
| CCN1CCCC1CNC(=O)CSc1cc(=O)n(C)c2cc(Cl)ccc12 (stereo not drawn) | -32.7% |
| CCOC(=O)c1c(C)oc2ccc(O)c(CN3CCCCC3)c12 | -37.4% |
| CCOc1ccc(Nc2nc(N)c3ccccc3n2)cc1.Cl | -41.8% |
| COc1cccc(/C=N/n2c(-c3n[nH]c4c3CCC4)n[nH]c2=S)c1OC | 14.1% |
| CN(C)C=O.O=C(OCC(=O)N1CCCc2ccccc21)C1CCN(S(=O)(=O)c2cccs2)CC1 | -71.1% |
| C/C=C/c1ccc(OCCCCN2CCN(CC)CC2)c(OC)c1.O=C(O)C(=O)O | -29.5% |
| COc1ccc(N2CCN(CC(=O)NCc3ccccc3)CC2)cc1 | 0.922% |
| COc1ccccc1NC(=O)C1CCCCN1S(=O)(=O)c1ccc(F)cc1 (stereo not drawn) | -27.9% |
| CCOc1ccc2nc(N3CCCC(C(=O)NCCCN4CC(C)CC(C)C4)C3)sc2c1 (stereo not drawn) | -48.8% |
| COc1ccc(C(=O)NCc2cc(C)nc3ccccc23)cc1OC | -8.56% |
| COc1cc(C(=O)OCCn2c(=O)c3c(ncn3CCN(C)C)n(C)c2=O)cc(OC)c1OC.Cl | -2.6% |
| O=C(/C=C/c1cccc([N+](=O)[O-])c1)NCc1cccnc1 | -14% |
| COc1ccc(C(=O)Nc2ccc(Cl)cn2)cc1S(=O)(=O)N1CCCC1 | -48% |
| COc1ccccc1N1CCN(C(=O)c2cc(-c3ccc(F)cc3)[nH]c2C)CC1 | -64.5% |
| Cc1ccc2nc(N(CCCN(C)C)C(=O)CN3C(=O)c4ccccc4C3=O)sc2c1.Cl | -47.5% |
| CCOC(=O)N1CCN(CC(=O)Nc2ccc(F)c(F)c2F)CC1 | 7.7% |
| O=C(NCc1ccco1)C1CCCN(S(=O)(=O)c2cccc3cccnc23)C1 (stereo not drawn) | 0.148% |
| COc1ccc(CC(=O)NCC2CCCN(Cc3ccc(F)cc3F)C2)cc1 (stereo not drawn) | -17.5% |

| SMILES | hERG current change (%, negative = inhibition) at 10uM |
| --- | --- |
| O=C(O)c1cccc(N2C(=O)c3cc4cccc(Br)c4cc3C2=O)c1 | 18.4% |
| O=C(NCCCl)NNc1c(Cl)cc(Cl)cc1Cl | 10.3% |
| CN(C)c1ccc(NC(=S)c2ccc3ccccc3n2)cc1 | 12.2% |
| CCCn1c(N2CCN(S(=O)(=O)Cc3ccccc3)CC2)nc2ccccc21 | 4.46% |
| CCN(CC(=O)NCc1ccc(F)cc1)C(=O)c1ccc(COc2ccccc2)cc1 | -47.9% |
| O=C(CN(Cc1ccccc1)S(=O)(=O)c1ccc(Cl)cc1)NCC1CCCO1 (stereo not drawn) | -9.79% |
| O=c1c(Cc2ccc(Cl)cc2Cl)c(O)ccn1CC(F)(F)F | 12.7% |
| COC(=O)C1CCN(C(=O)COC(=O)c2n[nH]c3ccccc23)CC1 | 10.8% |
| Fc1ccc(-c2cn(-c3ccccc3)c3[n+]2CCS3)cc1.O.[Br-] | -45.3% |
| CC(=O)c1ccc(NC(=O)C2C3CCC(C3)C2C(=O)O)cc1 (stereo not drawn) | 17.8% |
| O=C(Nc1cc(C(F)(F)F)ccc1N1CCOCC1)c1cn2ccccc2n1 | -2.98% |
| COc1ccccc1Oc1ccc(S(=O)(=O)N2CCCCC2)cc1NC(=O)CCNC(C)=O | -55.1% |
| COc1ccccc1N1CCN(C(=O)c2ccc(-c3ccc(Cl)cc3)o2)CC1 | -7.22% |
| CCOC(=O)c1ccc(NC(=S)N(CCCN2CCN(C)CC2)Cc2cccs2)cc1 | -65.4% |
| CNc1c([N+](=O)[O-])cnn1-c1ccccn1 | -15.5% |
| CNC(=O)c1csc(-c2ccc(Cl)cc2)n1 | -4.29% |
| COC(=O)CC1(CC(=O)OC)C(=O)NC(=O)NC1=O | 7.37% |
| O=C(Nc1ccccc1Cc1ccccc1)c1ccccc1F | -4.48% |
| COc1ccc(-n2c(-c3ccccc3[N+](=O)[O-])nc3ccccc3c2=O)cc1 | -68.7% |
| Cc1cccc(C)c1NC(=O)C1c2cccc[n+]2CC(=O)N1Cc1cccs1.[I-] (stereo not drawn) | 4.89% |
| COc1ccc(CNC(=O)COc2ccc(OC)cc2)cc1 | 13.8% |
| COc1ccc(S(=O)(=O)n2cnc3ccccc32)cc1.Cl | 13.4% |

| SMILES | hERG current change (%, negative = inhibition) at 10uM |
| --- | --- |
| COc1ccc(CCNC(=O)CCc2nc3ccccc3[nH]2)cc1OC | -7.59% |
| COc1ccc(CCNC(=O)c2ccc3c(c2)SC2=NS(=O)(=O)CCN23)cc1 | -60.4% |
| Cc1cccc(-c2noc(-c3ccc(F)cc3)n2)c1 | 15.1% |
| COc1ccccc1C(=O)NCC(=O)N1CC=C(c2ccccc2)CC1 | 6.76% |
| CCOc1ccc(OCC)c(NC(=O)C2CCCN(C(=O)c3ccc(Cl)cc3)C2)c1 (stereo not drawn) | -34% |
| Cc1c(C(=O)N/N=C/c2ccc(N(C)C)cc2)[nH]c2ccc(Cl)cc12 | 2.69% |
| COc1ccc(OCC(=O)N2CCN(C3CCC(c4ccccc4)CC3)CC2)cc1 (stereo not drawn) | -54.4% |
| CC1(CCC(=O)N2CCCC(N3CCN(c4cccc(C(F)(F)F)c4)CC3)C2)CC1 (stereo not drawn) | -61.5% |
| CC(C)n1c(N2CCN(C(=O)Nc3ccc(Cl)cc3)CC2)nc2ccccc21 | -36.3% |
| N=c1c(C(=O)NCC2CCCO2)cc2c(=O)n3ccccc3nc2n1Cc1ccccc1 (stereo not drawn) | -75.3% |
| COc1cc(O)c(C(CCN2CCOCC2)c2ccc3c(c2)OCO3)c(OC)c1 (stereo not drawn) | -59.5% |
| Cc1cc(OC(=O)c2cccc(Cl)c2)c([N+](=O)[O-])c(=O)[nH]1 | 19.9% |
| Cc1ccc(S(=O)(=O)c2nc(-c3ccccc3)oc2N2CCC(C(N)=O)CC2)cc1 | -26.3% |
| COc1ccc(-c2nc(CS(=O)CC(=O)NC3CCCCCC3)c(C)o2)cc1 (stereo not drawn) | 10.6% |
| CC(/C=C1\SC(=S)N(CCCC(=O)Nc2ccc(C(=O)O)c(O)c2)C1=O)=C\c1ccccc1 | 7.47% |
| Cc1ccc(CNc2ccc3c(c2)ncn3C)cc1 | -33.8% |
| COc1ccc(-c2csc(-c3cccnc3)n2)cc1C | -3.79% |
| CCCC[C@@H]1CNC(=S)N1CCCC | 11% |
| C=CCN(CC(=O)NCc1ccc(F)cc1)C(=O)c1csnn1 | -18.2% |
| O=C(/C=C/c1ccccc1Cl)N1CCN(c2ncccn2)CC1 | -32.4% |
| CC(=O)Nc1ccc2nc(-c3ccco3)[nH]c2c1 | 7.99% |
| COc1ccc(CN(C)C(C)C(=O)N(C)CC(=O)Nc2ccc(C)cc2)cc1F (stereo not drawn) | -57.1% |

| SMILES | hERG current change (%, negative = inhibition) at 10uM |
| --- | --- |
| Cl.O=C(c1ccc(Cn2ccc([N+](=O)[O-])n2)cc1)N1CCN(Cc2ccccc2)CC1 | -56.1% |
| COCC(=O)N(CCc1ccc(OC)c(OC)c1)Cc1nc2ccccc2c(=O)[nH]1 | -8.28% |
| Cc1cc(NC(=O)c2cc3n(n2)C(C(F)(F)F)CC(c2ccco2)N3)no1 (stereo not drawn) | 4.63% |
| Cc1cc(C)cc(OCC(=O)Nc2ccc(N3CCCC3)cc2)c1 | 11.9% |
| Cc1ccc(CSCCNC(=O)c2cccc([N+](=O)[O-])c2)cc1 | -64.1% |
| COc1cccc(NC(=O)CN(C)CC(=O)NC(C)c2ccccc2)c1 (stereo not drawn) | -8.48% |
| CC(C)CC(COCc1ccc(Cl)cc1)N1CCN(C(=O)c2ccc(C(F)(F)F)cc2)CCC1=O (stereo not drawn) | -44.5% |
| O=C(CN1CCN(S(=O)(=O)c2ccc(Cl)cc2)CC1)NCC1(N2CCOCC2)CCCCC1 | -39.3% |
| CCN(c1ccccc1)S(=O)(=O)c1ccc(OC)c(NC(=O)CCc2nc3ccccc3c(=O)[nH]2)c1 | -51.2% |
| O=C(CSc1nc2ccccc2c(=O)n1-c1ccccc1Cl)Nc1cccc(S(=O)(=O)N2CCOCC2)c1 | -6.76% |
| Cc1ccc(NC(=O)C2Oc3ccccc3OC2C)cc1 (stereo not drawn) | 8.68% |
| CCOc1ccc(C(=O)Nc2ccccc2C#N)cc1[N+](=O)[O-] | -55.6% |
| CCOC(=O)c1sc(NC(=O)CCN2CCOCC2)c(C(=O)OCC)c1C | -2.58% |
| COc1ccc(/C=N/NC(=O)c2ccccc2O)cc1CN1CCOCC1 | -12.8% |
| O=[N+]([O-])c1ccc(Cc2cncc(O)c2)cc1 | -17.3% |
| NC(=O)c1ccccc1NC(=O)CN1CCOCC1 | 7.22% |
| COc1cccc(NC(=O)COC(=O)CC(NC(N)=O)c2ccc(Cl)cc2)c1 (stereo not drawn) | -2.18% |
| CCN(CC)C(=O)COc1ccc(-c2ccccc2)cc1 | -36% |
| N#Cc1ccc(S(=O)(=O)N2CCN(c3ncccn3)CC2)cc1 | -17.9% |
| COc1ccc(CCNCCC(=O)Nc2c(C)cc(C)cc2C)cc1OC.Cl | -13.8% |
| COc1cnc(-c2ccccc2)nc1OC | 12.4% |
